PPARg SRC-3 ag: promotes SRC-3 coactivator recruitment by human PPARgamma; P37231; biochemical PPARgamma/SRC-3 coactivator recruitment assay; activation, % at 8 µM; actives 0.26% (n = 200,000); AID 731; in the data active means activation above about 23%
PPARg SRC1 recr: PPARgamma-driven SRC-1 recruitment agonism; AID 631; P37231; activation, % at 8 µM; PPARgamma-SRC-1 coactivator recruitment biochemical assay; actives 0.41% (n = 200,000); in the data active means activation above about 19%
SRC3 TRFRET art: counter-screen for PPARgamma SRC-3 recruitment agonists: TR-FRET artefact | TR-FRET ratio at 8 µM | actives 0.39% (n = 99,000) | AID 1048 | PPARgamma/SRC-3 format; active compounds read high; in the data active means TR-FRET ratio above about 2000
SRC1 TRFRET art: counter-screen for PPARgamma SRC-1 recruitment agonists: TR-FRET artefact. TR-FRET detection artefact counter-screen, emission ratio; active compounds read high. TR-FRET ratio at 8 µM. actives 0.34% (n = 99,000). AID 1051; in the data active means TR-FRET ratio above about 2300
PPARg SRC2 recr: agonists of SRC-2 recruitment by human PPARgamma | P37231 | PPARgamma LBD-SRC-2 recruitment, biochemical | activation, % at 8 µM | actives 0.34% (n = 200,000) | AID 1032
SRC2 TRFRET art: counter-screen for PPARgamma SRC-2 recruitment agonists: TR-FRET artefact | active compounds read high | TR-FRET ratio at 8 µM | actives 0.4% (n = 200,000); in the data active means TR-FRET ratio above about 2000
PPARg SRC2 ag: confirmation of agonists of SRC-2 recruitment by human PPARgamma. shares compounds with PPARg SRC-3 ag. biochemical SRC-2 recruitment by PPARgamma. activation, % at 8 µM. actives 52% (n = 790)
PPARg SRC1 ag: confirmation of agonists of SRC-1 recruitment by human PPARgamma | actives 43% (n = 790) | activation, % at 8 µM | PPARgamma–SRC-1 coactivator recruitment biochemical assay | shares compounds with PPARg SRC-3 ag | AID 1300; in the data active means activation above about 20%
PPARg SRC3 ag: human PPARgamma SRC-3 recruitment agonism, confirmation | shares compounds with PPARg SRC-3 ag | biochemical PPARgamma-SRC-3 coactivator recruitment, agonist mode | activation, % at 8 µM | AID 1301 | actives 29% (n = 790); in the data active means activation above about 24%
Each line names hits and unclear results; the compound was inactive in the other large screens (follow-up assays come after a bar, where shown). An excerpt weighted towards active compounds, which were near 0.9% of everything screened. Unless noted, no stated cut-off is given here; in the data, active means activation above about 22%; inactive means the rest.

Cc1ccc(/C=C(\C#N)c2nn(-c3ccccc3)c(N)c2C#N)cc1	none
COc1ccccc1NC(=O)CSc1c2c(nc3ccccc13)CCC2	none
COc1ccc(-c2nc(-c3cccs3)c(-c3cccs3)[nH]2)cc1O	PPARg SRC-3 ag 90.3, PPARg SRC1 recr 63.0, PPARg SRC2 recr 89.5, SRC2 TRFRET art 3397 (no result: SRC3 TRFRET art, SRC1 TRFRET art) | PPARg SRC2 ag 55.8 | PPARg SRC1 ag 43.6 | PPARg SRC3 ag 39.9
Cn1c(=O)cc(SCC(=O)N2CCN(c3ccccn3)CC2)c2ccccc21	PPARg SRC-3 ag 53, PPARg SRC1 recr 38, PPARg SRC2 recr 55, SRC2 TRFRET art 2556 (no result: SRC3 TRFRET art, SRC1 TRFRET art) | PPARg SRC2 ag 40 | PPARg SRC1 ag 29 | PPARg SRC3 ag 27
N#Cc1cc2c(nc1SCc1ccccc1)CCCC2	none
CCN1CCN(C(=O)CSc2cc(=O)n(C)c3ccccc23)CC1	PPARg SRC1 recr 33, SRC3 TRFRET art 2490, SRC1 TRFRET art 2968, SRC2 TRFRET art 2412 | PPARg SRC2 ag 29 | PPARg SRC1 ag inactive | PPARg SRC3 ag inactive
CCN(CC)CCCNC(=O)CSc1c2c(nc3cc(Cl)ccc13)CCCC2	PPARg SRC1 recr 33, SRC3 TRFRET art 2400, SRC1 TRFRET art 2550, PPARg SRC2 recr 34, SRC2 TRFRET art 2152 | PPARg SRC2 ag 26 | PPARg SRC1 ag inactive | PPARg SRC3 ag inactive
CCO[C@H]1OC(C(=O)N2CCN(Cc3ccc4c(c3)OCO4)CC2)=C[C@@H](c2ccccc2)[C@@H]1CCCO	none
CC(C)OC(=O)Nc1ccc2c(c1)N(C(=O)CCN1CCOCC1)c1ccccc1CC2	none
CCn1c(=S)[nH]c2c(c1=O)C(C)(C)Cc1ccccc1-2	PPARg SRC-3 ag 28.4, PPARg SRC1 recr 44.1, SRC3 TRFRET art 2752, SRC1 TRFRET art 3374, PPARg SRC2 recr 32.9, SRC2 TRFRET art 2673 | PPARg SRC2 ag 35.5 | PPARg SRC1 ag 22.9 | PPARg SRC3 ag 24.5
COc1cc(C2C(C(C)=O)=C(O)C(=O)N2CCc2c[nH]c3ccccc23)ccc1O (stereo not drawn)	PPARg SRC1 recr 19 (no result: SRC3 TRFRET art, SRC1 TRFRET art) | PPARg SRC2 ag inactive | PPARg SRC1 ag inactive | PPARg SRC3 ag inactive
Cc1ccc(C(C(=O)NCc2ccco2)N(CCc2ccccc2)C(=O)Cn2nnc3ccccc32)o1 (stereo not drawn)	PPARg SRC-3 ag 32 | PPARg SRC2 ag inactive | PPARg SRC1 ag inactive | PPARg SRC3 ag inactive
CCN(CC)C(=O)c1ccc2c(c1)nnn2C	none
CC(=O)Nc1ccc(C(=O)Nc2nc(-c3cccnc3)cs2)cc1	none
O=C1[C@H](CC[C@H](O)c2ccc(F)cc2)[C@@H](c2ccc(O)cc2)N1c1ccc(F)cc1	none
N#Cc1cccc(NC(=O)CSc2ccc3c4c(cccc24)C(=O)c2ccccc2-3)c1	none (no result: SRC3 TRFRET art, SRC1 TRFRET art)
CC(C)Sc1oc(-c2ccco2)nc1S(=O)(=O)c1ccccc1	PPARg SRC-3 ag 28, PPARg SRC1 recr 19, PPARg SRC2 recr 46, SRC2 TRFRET art 2119 (no result: SRC3 TRFRET art, SRC1 TRFRET art) | PPARg SRC2 ag 55 | PPARg SRC1 ag 46 | PPARg SRC3 ag 35
c1ccc2sc(N3CCOCC3)nc2c1	none (no result: SRC3 TRFRET art, SRC1 TRFRET art)
O=C(NNC(=S)Nc1ccc(Cl)cc1Cl)C1CC1	none
O=C(CSc1c2c(nc3cc(Cl)ccc13)CCCC2)NCCN1CCOCC1	PPARg SRC1 recr 27, SRC3 TRFRET art 2338, SRC1 TRFRET art 2381, PPARg SRC2 recr 32, SRC2 TRFRET art 2224 | PPARg SRC2 ag inactive | PPARg SRC1 ag inactive | PPARg SRC3 ag inactive
COCCNC(=O)CSc1c2c(nc3ccc(Cl)cc13)CCCC2	PPARg SRC1 recr 39, SRC3 TRFRET art 2446, SRC1 TRFRET art 2521, PPARg SRC2 recr 31, SRC2 TRFRET art 2154 | PPARg SRC2 ag inactive | PPARg SRC1 ag inactive | PPARg SRC3 ag inactive

Compound activity from PubChem BioAssay.
